# From PubChem BioAssay AID828 (The Scripps Research Institute Molecular Screening Center, 2007)
# The whole screen tested about 140,000 compounds, of which about 550 (0.39%) were called active. This excerpt belongs to a sample that is enriched for actives. Unmarked numbers belong to inactive results. Cut-off read from the data, not from the text of the source: active = inhibition above about 27%; inactive = the rest.
# Target: Galanin receptor type 2 (Homo sapiens) (UniProt O43603)
# Assay: GALR2 antagonists in receptor-expressing cells, primary screen (AID 828);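 note: cells stimulated with galanin 1-16 at roughly its EC80; 0% = agonist challenge control and 100% = basal control without agonist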
# Details: antagonist mode, at 4 µM, hits give high values
# Galanin receptor type 2 (Homo sapiens), sequence (O43603 whole entry, looked up): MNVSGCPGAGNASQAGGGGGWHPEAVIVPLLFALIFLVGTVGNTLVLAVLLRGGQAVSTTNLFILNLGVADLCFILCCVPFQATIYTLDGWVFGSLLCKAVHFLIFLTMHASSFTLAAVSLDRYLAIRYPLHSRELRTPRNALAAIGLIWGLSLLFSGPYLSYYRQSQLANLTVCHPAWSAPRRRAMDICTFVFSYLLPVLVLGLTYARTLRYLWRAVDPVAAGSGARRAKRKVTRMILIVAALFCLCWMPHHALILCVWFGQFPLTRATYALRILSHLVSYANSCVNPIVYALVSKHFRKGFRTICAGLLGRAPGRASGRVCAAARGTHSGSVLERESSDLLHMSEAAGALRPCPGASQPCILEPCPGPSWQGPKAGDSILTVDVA
row,SMILES,inhibition
1,Cc1ccc(F)cc1NC(=O)Cc1nn(C)c(=O)c2ccccc12,39.3% (active)
2,Cc1ccc(C(=O)N2CC(=O)Nc3ccccc32)o1,-5.68%
3,Cc1cc(C)c(C#N)c(SCC(=O)NN2CC(=O)N(c3ccccc3F)CC2=O)n1,12.2%
4,CC(C)COP(=O)(c1ccc(N(C)C)cc1)C(Nc1ccccc1)c1cccnc1 (stereo unspecified),3.84%
5,Cc1cc(-c2n[nH]c(=S)n2/N=C/C(Br)=C/c2ccccc2)n[nH]1,34.7% (active)
6,CC(C)OCCCNc1ncnc2c1[nH]c1ccc(F)cc12,35.1% (active)
7,O=C(CC1SC(=Nc2ccccc2)N(Cc2ccccn2)C1=O)Nc1cccc(Cl)c1 (stereo unspecified),-2.96%
8,CCOC(=O)c1c(NC(=S)NC(=O)/C=C/c2cccs2)sc(C)c1C,-8.3%
9,CC(=O)c1c(C)[nH]c(C(=O)NCc2ccc(C)cc2)c1C,-10.3%
10,COc1ccc(NC(=O)CN(Cc2ccccc2)S(C)(=O)=O)cc1OC,-9.1%
11,CC(Cc1cccs1)NC(=O)c1cccc(Cl)c1 (stereo unspecified),3.36%
12,O=S(=O)(/N=C(/Nc1ccccc1)c1ccccc1)c1cccs1,-10.3%
13,COC(=O)N/N=C/c1ccc(-c2ccc(Cl)c(Cl)c2)o1,-7.04%
14,Cc1ccc(CC2S/C(=C(/C#N)C(=O)N3CCOCC3)N(c3ccccc3)C2=O)cc1 (stereo unspecified),-9.98%
15,COc1cccc(-c2ccc(C#N)c(SCC(=O)NCCc3ccc(Cl)cc3)n2)c1,6.63%
16,CCCN(CCC)C(=S)Nc1cc(C(=O)OC)ccc1C(=O)OC,0.52%
17,Nc1nc(SCC(=O)NCCN2CCOCC2)nc2sc3c(c12)CCC3,15.2%
18,O=C(/C=C/Sc1ncn[nH]1)c1ccc(Cl)cc1,36.3% (active)
19,COc1ccc([N+](=O)[O-])cc1NC(=O)c1ccc(N(Cc2ccccc2C)S(C)(=O)=O)cc1,10.8%
20,COC(C(=O)Nc1ccc(S(=O)(=O)Nc2ccc(C)c(C)c2)cc1)c1ccccc1 (stereo unspecified),0.51%
21,COCC(C)NC(=O)c1ccc(Cl)c(Cl)c1 (stereo unspecified),27.4% (active)
22,CC1(C)CC(=O)C/C(=N\NC(=O)c2cccs2)C1,9.6%
23,COCC(C)NC(=O)c1ccc(-n2nc(C(F)(F)F)cc2-c2cccs2)cc1 (stereo unspecified),-1.6%

row,SMILES,inhibition
1,O=C(CSC(=S)N1CCOCC1)c1ccccc1,5.48%
2,CCOC(=O)C1=C(C)NC(=S)NC1c1cccs1 (stereo unspecified),-4.54%
3,COc1ccc(NC(=O)COC(=O)c2ccc(NS(=O)(=O)/C=C/c3ccccc3)cc2)cc1,9.83%
4,O=C(/C=C\c1cn(-c2ccccc2)nc1-c1cccs1)N1CCOCC1,13.8%
5,O=C(NNC1CC(=O)N(c2cccc(Cl)c2)C1=O)c1cccnc1 (stereo unspecified),-6.86%
6,CCC(CC)c1nnc(NC(=O)/C=C/c2ccco2)s1,8.13%
7,COc1ccc(C2COC(=O)C2=N)c(NC(=O)c2ccccc2)c1 (stereo unspecified),-8.91%
8,N#Cc1cccc(NC(=O)COC(=O)c2ccccc2C(=O)c2ccc(Cl)c([N+](=O)[O-])c2)c1,68.1% (active)
9,CCC1C=C(c2ccccc2)C=CN=C1N(CC)CC (stereo unspecified),15%
10,Cc1nn(Cc2ccc(Cl)cc2)c(Cl)c1/C=N/NC(=O)c1cccnc1,10.9%
11,CN(c1ccccc1)S(=O)(=O)c1cccc(NC(=O)Cc2c(F)cccc2Cl)c1,6.13%
12,Clc1ccc(-c2nnc(SCc3nc4ccccc4s3)o2)cc1,12%
13,COc1ccccc1-c1nnc(NC(=O)c2cccc(N3C(=O)CCC3=O)c2)o1,-8.68%
14,O=C1Nc2ccccc2C12Nc1ccccc1S2 (stereo unspecified),6.08%
15,CCOc1ccc(S(=O)(=O)N(CC(=O)NCC(F)(F)F)Cc2ccco2)cc1,-7%
16,CC(C)(C)c1ccc(C(=O)CSc2ncn[nH]2)cc1,4.68%
17,CC(=O)NC1C(Oc2ccc(C)cc2)OC2COC(c3ccco3)OC2C1O (stereo unspecified),11.3%
18,O=[N+]([O-])c1cc(S(=O)(=O)N2CCCC2)ccc1NN=C1CCCC1,-1.82%
19,O=[N+]([O-])c1ccc(N2CCN(S(=O)(=O)c3ccccc3)CC2)cc1N1CCc2ccccc2C1,1.38%
20,CC(C)(C)OC(=O)N/N=C/c1ccc(C(=O)O)cc1,1.78%
21,O=C(Oc1ccc([N+](=O)[O-])cc1)c1ccc(Cl)c(S(=O)(=O)N2CCCCC2)c1,-9.96%
22,COc1cc(OC)cc(-c2nc3ccccc3c(=O)n2NC(=O)c2cccnc2Cl)c1,1.33%
23,CNC(=O)/C(C#N)=C/c1c(F)cccc1Cl,20.6%
